# mHTT-CaM PPI inh: disrupts binding of mutant huntingtin to calmodulin; P42858; AlphaScreen His-mHTT/GST-CaM binding, luminescence; inhibition, % at 15 µM; 190,000 tested, 3.6% active;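 note: 0% = both proteins with DMSO and 100% = one protein alone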
# Pf apPOL inh: Pf-apPOL DNA polymerase inhibition; 210,000 tested, 0.25% active; inhibition, % at 10 µM; Recombinant Pf-apPOL, molecular beacon fluorescence, 1.5 h; AID 1794808
# * = called active by the depositor; x = no result shown; ! = not active in a repeat. The list is not random: actives were taken first. Their share in the collection is about 3.6%. Cut-off read from the data, not from the text of the source: active = inhibition above about 50%; inactive = the rest.
SMILES,mHTT-CaM PPI inh,Pf apPOL inh
N#C/C(=C\c1cc2c(cc1Br)OCO2)c1ccc([N+](=O)[O-])cc1,7,3
Cc1cccc(N(CC(=O)Nc2ccccc2Cl)S(=O)(=O)c2ccccc2)c1C,-8,-8
Cc1sc2nc3c4ccccc4c(N4CCOCC4)nn3c(=O)c2c1C,-5,-1
Cc1ccc(C2CC(C(F)F)n3ncc(C(=O)Nc4cnn(Cc5ccccc5C)c4)c3N2)cc1 (configuration not stated),56*,-3
Cc1ccc(NC(=O)Cn2c(C)cc(-c3nnc(C)o3)c2C)c(C)c1,9,-1
O=C(NC(Nc1cccc(Cl)c1)C(=O)c1ccccc1)c1cccs1 (configuration not stated),67*,27
CCOC(=O)C(Oc1ccc2c(=O)c(-c3ccccc3OC)coc2c1)c1ccccc1 (configuration not stated),58*!,-5
CN(C)n1cccc1C=NNC(=O)c1cccc(C(F)(F)F)c1,x,0
O=C(/C=C/c1ccccc1)NC(Nc1ccccc1)C(Cl)(Cl)Cl (configuration not stated),96*,-8
CC(=O)N1c2c(cc(Br)cc2S(=O)(=O)N2CCCC2)CC1C (configuration not stated),4,1
Oc1ccc(Nc2nc(-c3ccccc3)cs2)cc1,79*,-8
c1ccc(-c2nc(-c3cccnc3)[nH]c2-c2ccccc2)cc1,x,-3
O=[N+]([O-])c1cccc2c1NC(c1ccc(Br)cc1)C1CC=CC21 (configuration not stated),82*,1
Oc1c(CN2CCCCC2)cc(CN2CCCCC2)nc1-c1ccccc1,7,1
COc1ccc(Cl)cc1NC(=O)N1CCC2(CC1)Nc1cc(F)ccc1-n1cccc12,55*,-2
O=[N+]([O-])c1cc(S(=O)(=O)Nc2ccc3oc4c(c3c2)CCCC4)ccc1Cl,75*,-9
Cc1ccc(C(=O)c2ccccc2)cc1[N+](=O)[O-],-5,-9
COCC(=O)N1CCCC2(C1)Nc1ccccc1NC2=NC(C)(C)C (configuration not stated),64*,0
CCc1ccc(-c2nc(CN3CCCC(C(=O)NC4CCCC4)C3)c(C)o2)cc1 (configuration not stated),15,-3
Cc1cc2c(c(=O)[nH]1)C(=O)O/C2=C\c1ccc(C)o1,69*,-3
O=C(CSc1nnc2c(n1)[nH]c1ccccc12)c1ccc(Cl)cc1,1,3
CC(C)n1nc(CNC(=O)c2cccs2)c2ccccc21,-6,-7
COc1cccc(N=Cc2ccc(O)c3c2OC(N)=C(C#N)C3c2ccccc2[N+](=O)[O-])c1 (configuration not stated),95*,-4
O=C(O)c1ccc(/C=C/c2ccc3cccc(O)c3n2)cc1,7,5
CC(=O)N(CCCN(C)C)Cc1ccc(C(C)C)cc1,-1,-1
SMILES,mHTT-CaM PPI inh,Pf apPOL inh
O=C(NCC1CCCO1)c1cc2n(n1)C(C(F)(F)F)CC(c1ccc(Cl)c(Cl)c1)N2 (configuration not stated),54*,-8
O=C1NC(=O)/C(=C/c2ccc(Cl)cc2Cl)S1,2,0
O=C(c1c(F)cccc1F)N1CCc2nc(-c3ccc(F)cc3)ncc2C1,-2,-2
COc1ccc(NCC(=O)N2c3ccccc3Sc3ccccc32)cc1,60*,3
O=C1OC(c2ccc(Cl)c(Cl)c2)=N/C1=C\c1cccs1,11,-1
CCc1ccc(NS(=O)(=O)c2cc(Cl)ccc2OC)cc1,-8,-12
CC1NC2(C(=O)N(C/C=C/c3ccccc3)c3ccccc32)C2C(=O)N(c3ccccc3)C(=O)C12 (configuration not stated),47,3
CCOc1ccc(CNC(=O)CC2CCN(C(=O)C3CCCCC3)CC2)cc1OC,11,-6
COc1nccc(C(F)(F)F)c1C(=O)NC(=O)Nc1ccc(Cl)cc1,x,8
Cc1cccc(CNC(=O)c2nn(C)c3c2CN(C(=O)C2CC2)CC3)c1,6,-7
O=C(Nc1ccccc1C(=O)Nc1nccs1)c1cccs1,4,-4
CCN1CCn2cc(C(=O)N3CCN(c4cccc(Cl)c4)CC3)nc2C1,53*,-5
Cc1c(C(=O)Nc2c3c(nn2C(C)(C)C)CSC3)cccc1[N+](=O)[O-],92*,3
CCOc1ccc(CN2CCc3nc(N4CCOCC4)ncc3C2)cc1,4,3
Cc1ccc(S(=O)(=O)N2CCC(n3c(-c4ccoc4)nc4cccnc43)C2)cc1F (configuration not stated),6,-6
O=[N+]([O-])c1ccc(-c2noc(CCC3CCCCC3)n2)cc1,16,-7
COc1cccc(C2C=C(c3ccc(F)cc3)Nc3ncnn32)c1OC(F)F (configuration not stated),73*,-5
O=C(c1ccco1)N1CCN(CC(=O)N2CCCc3c2c(=O)oc2ccc(O)cc32)CC1,1,8
O=C(CN1CCOCC1)N1N=C(c2ccccc2)CC1c1ccc(Cl)cc1 (configuration not stated),39,-3
Cc1ccc([N+](=O)[O-])cc1N=Cc1cccc([N+](=O)[O-])c1,-4,-6
CC1(C)C(C=C(Cl)Cl)C1C(=O)Nc1nc2ccccc2s1 (configuration not stated),-3,0
O=[N+]([O-])c1cccc(-c2csc(=Nc3ccccc3)n2-c2ccccc2)c1,x,-10
O=[N+]([O-])c1ccc(NC(c2ccco2)c2ccc3cccnc3c2O)cc1 (configuration not stated),100*,-5
Cc1cc(C)cc(-n2ccnc(NC(=O)c3ccccn3)c2=O)c1,74*,-16
Cc1ccc2nc(NS(=O)(=O)c3ccc([N+](=O)[O-])cc3)sc2c1,-1,-2
SMILES,mHTT-CaM PPI inh,Pf apPOL inh
Nc1nc2c(F)cc(F)cc2s1,-6,x
Cc1nn(Cc2ccc(Cl)cc2)c(C)c1NC(=O)c1noc2c1CCCCC2,67*,2
COc1ccc(OC)c(Nc2nc3nonc3nc2Nc2ccc(F)cc2)c1,14,5
O=C(NCCc1csc(-c2ccccc2)n1)C1CCN(C(=O)c2ccco2)CC1,7,1
Cc1cccc(NC(=O)Cc2nc(-c3ccccc3)n[nH]2)c1C,5,-2
NNC(=O)c1cnn(-c2ccccc2)c1N,x,-4
COc1ccc(C(=O)C[n+]2cc(Br)cc3ccccc32)cc1[N+](=O)[O-],44,0
O=C(Nc1ccc(N2CCN(Cc3cccs3)CC2)nc1)c1ccccc1,-1,-7
CCN(CC)C(=O)c1cc2c(s1)CCC(C(=O)NCc1c(C)nn(C)c1C)C2 (configuration not stated),3,-8
O=C(NCc1ccco1)C(=O)Nc1ccc2c(c1)OCO2,0,-2
CC(C)(C)c1cc(C(=O)NNC(=S)Nc2ccccc2)n(Cc2ccc(Cl)cc2Cl)n1,x,-237
O=C1CC(C(=O)N2CCN(Cc3ccccc3)CC2)CN1CCc1c[nH]c2ccc(F)cc12 (configuration not stated),55*,-3
Cc1cccc2c(C3CCN(C(=O)c4ccccc4OC(F)(F)F)CC3)c[nH]c12,100*,-7
Cc1cccc(-c2ccc(C(=O)Nc3ccccc3)cn2)c1,-11,3
Cc1ccc2nsnc2c1S(=O)(=O)N1CCN(C23CC4CC(CC(C4)C2)C3)CC1,-5,6
CC1(C)CC(N2CN(C3CC(C)(C)NC(C)(C)C3)CN(C3CC(C)(C)NC(C)(C)C3)C2)CC(C)(C)N1,-5,x

# Source: PubChem BioAssay
